# Data reported in PubChem BioAssay.
# Molecular target: Dickkopf-related protein 1 (Homo sapiens) (UniProt O94907)
# Assay: small molecules binding DKK1 protein – biochemical, small-molecule microarray, 635 nm fluorescence scan, primary screen (AID 1106);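 further: score merges emission near 667 nm with signal to noise over three replicate slides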
# Conditions: higher = more signal
# Sequence of Dickkopf-related protein 1 (Homo sapiens) (O94907 whole entry, looked up): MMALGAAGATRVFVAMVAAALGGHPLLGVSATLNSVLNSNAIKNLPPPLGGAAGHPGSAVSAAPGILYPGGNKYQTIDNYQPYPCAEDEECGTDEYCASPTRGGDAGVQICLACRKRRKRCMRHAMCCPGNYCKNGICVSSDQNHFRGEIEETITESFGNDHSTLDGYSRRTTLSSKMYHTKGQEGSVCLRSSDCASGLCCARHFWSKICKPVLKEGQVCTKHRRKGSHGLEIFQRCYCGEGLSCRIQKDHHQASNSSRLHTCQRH
row,SMILES,composite z-score
1,CC(=O)NCCCC[C@@H]1NC(=O)[C@@H]2C[C@H](C(=O)NCc3ccc(F)cc3)[C@H](c3cccc(OCCO)c3)N2C1=O,-0.047
2,O=C(CS)NCCCCCNC(=O)[C@H]1C[C@H]2C(=O)N3CCC[C@H]3C(=O)N2[C@H]1c1ccc(O)cc1,0.844
3,C=C(COC)/C(=C/C[C@H](OC(C)=O)c1ccc(OCCO)cc1)c1cnc2ccccc2c1,0.766
4,COc1cc([C@@H]2N[C@H](C(=O)O)Cc3c2[nH]c2ccccc32)cc(OC)c1OC,0.977
5,C=CC[C@@]1(C(=O)N2CCOCC2)N=C(c2ccc(OCCCO)cc2)O[C@@H]1c1ccccc1,-0.191
6,COCCOC(=O)N1C(=O)[C@@]2(c3cc(C#CC4=CCCCC4)ccc31)[C@H](c1ccc(O)cc1)N1[C@H](c3ccccc3)[C@H](c3ccccc3)OC(=O)[C@H]1[C@@H]2C(=O)N1CCCCCCC1,0.948
7,COCCOC(=O)N1C(=O)[C@@]2(c3cc(C#CC4=CCCCC4)ccc31)[C@H](C(=O)NC[C@H](O)c1ccccc1)[C@H]1C(=O)O[C@H](c3ccccc3)[C@H](c3ccccc3)N1[C@@H]2c1ccccc1OCCO,0.599
8,C=CC[C@]1(C(=O)NCC(O)CO)N=C(c2ccc(OCCCO)cc2)O[C@H]1c1ccccc1 (stereo not given in full),-0.296
9,C=CCC(OC(C)=O)[C@@H]1[C@@H](N(Cc2cc3ccccc3o2)C(=O)c2ccc(C)cc2)c2cc(OCCCO)ccc2N1C(=O)c1ccc2ccccc2n1 (stereo not given in full),-0.0273
10,CC(C)NC(=O)[C@@]1(Cc2ccccc2I)c2ccccc2C(=O)N(C2CCCCC2)[C@H]1c1ccc(CO)cc1,0.4
11,C=C[C@H](OC)[C@@H](OC(=O)Nc1ccc(SC)cc1)c1ccc(OC)c(O)c1,-0.559
12,CCc1cccc(NC(=O)O[C@H]2[C@H](OC(=O)Nc3ccccc3)[C@@H](OC(=O)Nc3ccccc3)[C@@H](OC)O[C@@H]2CO)c1,0.319
13,COCCOC(=O)N1C(=O)[C@@]2(c3cc(C#CCC(C(=O)OC)C(=O)OC)ccc31)[C@H](C(=O)N1CCN(c3ncccn3)CC1)[C@H]1C(=O)O[C@H](c3ccccc3)[C@H](c3ccccc3)N1[C@@H]2c1ccc(O)cc1,0.0392
14,COc1ccc(-c2cc3c(c(-c4ccccc4)n2)[Si](C(C)C)(C(C)C)O[C@H]3c2ccccc2)cn1,0.0263
15,CCC(=O)[C@]12O[C@@]3([C@@H]4C(=O)OCC[C@@H]41)N(Cc1ccccc1)C(C)=C(C(=O)OC)[C@@H](c1ccccc1)N3C2=O,-0.0297
16,CO[C@@H]1COC(=O)[C@H](C)NC(=O)CC=C[C@@H](C)[C@H](NS(=O)(=O)c2ccc(C)cc2)COC(=O)CC=C[C@@H]1C,0.0647
17,CC(=O)Nc1ccc([C@H]2[C@H](C)CC[C@H]3C(=O)N4[C@@H](CC[C@@H](C)[C@@H]4c4ccc(NC(C)=O)cc4)C(=O)N32)cc1,0.759
18,C=CCN(C(=O)C1N(c2ccc(CCO)cc2)C(=O)C2C(C(=O)O)C3C=CC21O3)C(C)(C)C (stereo not given),-4.35
19,CO[C@H]1COC(=O)[C@H](C)NC(=O)CC=C[C@@H](C)[C@H](NS(=O)(=O)c2ccc(C)cc2)COC(=O)[C@@H](OCc2ccccc2)C=C[C@@H]1C,1.37
20,COCCCNC(=O)[C@@]1(Sc2ccc(C)cc2)CC(=O)N(Cc2cc(C(F)(F)F)cc(C(F)(F)F)c2)[C@@H]1c1ccc(CO)cc1I,-1.79
21,CO[C@H]1COC(=O)CC=C[C@H](C)[C@@H](OC)COC(=O)[C@H](Cc2ccccc2)NC(=O)CC=C[C@@H]1C,1.96
22,COCCOC(=O)N1C(=O)[C@@]2(c3cc(C#CCCO)ccc31)[C@H](C(=O)N1CCCCCCC1)[C@H]1C(=O)O[C@H](c3ccccc3)[C@H](c3ccccc3)N1[C@@H]2c1ccc(O)cc1,0.4
23,Cc1ccc(N2C(=O)c3ccccc3[C@@H](C(=O)NCc3ccccc3)[C@@H]2c2ccc(CO)cc2)nc1,0.251
24,O=C1C2C=CC(C(O)C(c3ccccc3)c3ccccc3)N(Nc3ccc([N+](=O)[O-])cc3)C2C(=O)N1c1ccccc1 (stereo not given),0.331

# Tested on: Inhibin beta A chain (activin A)
# Assay: small molecules binding activin A – biochemical, small-molecule microarray, 635 nm fluorescence scan, primary screen (AID 1107);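 further: mouse activin A protein probed at 4.33 µg/mL on printed slides; score merges bound-protein fluorescence near 667 nm with spot signal-to-noise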
# Conditions: INHBA, higher = more signal
row,SMILES,composite z-score
1,CO[C@H]1COC(=O)[C@@H](C)COC(=O)[C@H](Cc2ccccc2)NC(=O)CC=C[C@H]1C,1.15
2,C=CCC(OC(C)=O)[C@@H]1[C@@H](N(Cc2cccc3ccccc23)C(=O)c2ccc(C)cc2)c2cc(OCCCO)ccc2N1C(=O)c1ccc(-c2ccccc2)cc1 (stereo not given in full),1.08
3,CC(C)[C@H]1NC(=O)[C@@]23C(=O)N[C@@H](Cc4ccccc4)C2[C@H](C)[C@@]2(C)O[C@H]2C3/C=C/C/C=C\CNC(=O)[C@H](C)NC1=O (stereo not given in full),1.32
4,CO[C@H]1COC(=O)[C@@H](Cc2ccccc2)NC(=O)[C@@H](C)COC(=O)CC=C[C@@H]1C,1.31
5,CN1CCC(CCCO)=CC1C1CC1 (stereo not given),0.719
6,CC(C)[Si]1(C(C)C)OCc2cc(C3CC3)nc(-c3ccccc3)c21,1.21
7,O=C1c2ccccc2[C@](Cc2ccccc2I)(C(=O)O)[C@H](c2ccc(CO)cc2)N1C1CCCCC1,0.198
8,C[C@@H]1NC(=O)CC=C[C@@H](C)[C@@H]2C=C[C@H](O)[C@@H](COC(=O)[C@H](C)NC(=O)CC=C[C@@H](C)[C@@H]3C=C[C@H](O)[C@@H](COC1=O)O3)O2,0.0277
9,C=CCc1cccc([C@@H]2[C@@H](C)CC[C@H]3C(=O)N4[C@H](c5cccc(CC=C)c5)[C@@H](C)CC[C@H]4C(=O)N23)c1,1.67
10,C=CC[C@@]12N=C(c3ccc(OCCCO)cc3)O[C@@H]1c1ccccc1CN(Cc1ccccc1)C2=O,1.01
11,COc1ccc([C@H]2C[C@H]3C(Br)=C[C@]2(OC)C(=O)[C@]32CO2)cc1,0.504
12,C=CCOC(=O)[C@@H]1[C@H]2C(=O)O[C@H](c3ccccc3)[C@H](c3ccccc3)N2[C@H](c2ccc(OCCOC(=O)[C@H]3C[C@H]4C(=O)N5CCC[C@H]5C(=O)N4[C@H]3c3ccc(O)cc3)cc2)[C@@]12C(=O)Nc1ccccc12,0.668
13,CC(=O)NCCCC[C@@H]1NC(=O)[C@@H]2C[C@H](C(=O)NCc3ccc(F)cc3)[C@H](c3cccc(OCCO)c3)N2C1=O,0.101
14,O=C(CS)NCCCCCNC(=O)[C@H]1C[C@H]2C(=O)N3CCC[C@H]3C(=O)N2[C@H]1c1ccc(O)cc1,0.594
15,C=C(COC)/C(=C/C[C@H](OC(C)=O)c1ccc(OCCO)cc1)c1cnc2ccccc2c1,1.8
16,COc1cc([C@@H]2N[C@H](C(=O)O)Cc3c2[nH]c2ccccc32)cc(OC)c1OC,-1.7
17,C=CC[C@@]1(C(=O)N2CCOCC2)N=C(c2ccc(OCCCO)cc2)O[C@@H]1c1ccccc1,0.437
18,COCCOC(=O)N1C(=O)[C@@]2(c3cc(C#CC4=CCCCC4)ccc31)[C@H](c1ccc(O)cc1)N1[C@H](c3ccccc3)[C@H](c3ccccc3)OC(=O)[C@H]1[C@@H]2C(=O)N1CCCCCCC1,1.6

row,SMILES,composite z-score
1,COCCOC(=O)N1C(=O)[C@@]2(c3cc(C#CC4=CCCCC4)ccc31)[C@H](C(=O)NC[C@H](O)c1ccccc1)[C@H]1C(=O)O[C@H](c3ccccc3)[C@H](c3ccccc3)N1[C@@H]2c1ccccc1OCCO,1.13
2,C=CC[C@]1(C(=O)NCC(O)CO)N=C(c2ccc(OCCCO)cc2)O[C@H]1c1ccccc1 (stereo not given in full),0.236
3,C=CCC(OC(C)=O)[C@@H]1[C@@H](N(Cc2cc3ccccc3o2)C(=O)c2ccc(C)cc2)c2cc(OCCCO)ccc2N1C(=O)c1ccc2ccccc2n1 (stereo not given in full),1.51
4,CC(C)NC(=O)[C@@]1(Cc2ccccc2I)c2ccccc2C(=O)N(C2CCCCC2)[C@H]1c1ccc(CO)cc1,0.386
5,C=C[C@H](OC)[C@@H](OC(=O)Nc1ccc(SC)cc1)c1ccc(OC)c(O)c1,-0.778
6,CCc1cccc(NC(=O)O[C@H]2[C@H](OC(=O)Nc3ccccc3)[C@@H](OC(=O)Nc3ccccc3)[C@@H](OC)O[C@@H]2CO)c1,0.451
7,COCCOC(=O)N1C(=O)[C@@]2(c3cc(C#CCC(C(=O)OC)C(=O)OC)ccc31)[C@H](C(=O)N1CCN(c3ncccn3)CC1)[C@H]1C(=O)O[C@H](c3ccccc3)[C@H](c3ccccc3)N1[C@@H]2c1ccc(O)cc1,0.283
8,COc1ccc(-c2cc3c(c(-c4ccccc4)n2)[Si](C(C)C)(C(C)C)O[C@H]3c2ccccc2)cn1,0.605
9,CCC(=O)[C@]12O[C@@]3([C@@H]4C(=O)OCC[C@@H]41)N(Cc1ccccc1)C(C)=C(C(=O)OC)[C@@H](c1ccccc1)N3C2=O,1.47
10,CO[C@@H]1COC(=O)[C@H](C)NC(=O)CC=C[C@@H](C)[C@H](NS(=O)(=O)c2ccc(C)cc2)COC(=O)CC=C[C@@H]1C,-0.204
11,CC(=O)Nc1ccc([C@H]2[C@H](C)CC[C@H]3C(=O)N4[C@@H](CC[C@@H](C)[C@@H]4c4ccc(NC(C)=O)cc4)C(=O)N32)cc1,0.213
12,C=CCN(C(=O)C1N(c2ccc(CCO)cc2)C(=O)C2C(C(=O)O)C3C=CC21O3)C(C)(C)C (stereo not given),-1.06
13,CO[C@H]1COC(=O)[C@H](C)NC(=O)CC=C[C@@H](C)[C@H](NS(=O)(=O)c2ccc(C)cc2)COC(=O)[C@@H](OCc2ccccc2)C=C[C@@H]1C,0.51
14,COCCCNC(=O)[C@@]1(Sc2ccc(C)cc2)CC(=O)N(Cc2cc(C(F)(F)F)cc(C(F)(F)F)c2)[C@@H]1c1ccc(CO)cc1I,0.142
15,CO[C@H]1COC(=O)CC=C[C@H](C)[C@@H](OC)COC(=O)[C@H](Cc2ccccc2)NC(=O)CC=C[C@@H]1C,1.72
16,COCCOC(=O)N1C(=O)[C@@]2(c3cc(C#CCCO)ccc31)[C@H](C(=O)N1CCCCCCC1)[C@H]1C(=O)O[C@H](c3ccccc3)[C@H](c3ccccc3)N1[C@@H]2c1ccc(O)cc1,1.27
17,Cc1ccc(N2C(=O)c3ccccc3[C@@H](C(=O)NCc3ccccc3)[C@@H]2c2ccc(CO)cc2)nc1,1.71
18,O=C1C2C=CC(C(O)C(c3ccccc3)c3ccccc3)N(Nc3ccc([N+](=O)[O-])cc3)C2C(=O)N1c1ccccc1 (stereo not given),0.814
